According to the supplement of paper PMC10849652:
Of roughly 8,800 targets only a part is listed; those with a hit were picked by preference. About 0.5% of all pairs of compound and target were hits.

Tests used:
Experiment in all cases: log2 fold change, soluble protein after heating vs DMSO (PISA); higher = thermal stabilisation; K562 lysate, 10 uM; active = over 0.2 and 3.5 SD of the protein, either way, in both replicates (recomputed)
[1] = compound: C#Cc1cccc(Nc2ncnc3cc(OCCOC)c(OCCOC)cc23)c1 [erlotinib]
Procedure, shortened: (§1)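 To prepare the extract, K562 pellets were dounce-homogenised in PBS pH 7.4 with 1 mM MgCl2, giving crude material at 1 mg/mL protein. This was treated with 10 μM compound for 30 min, then heated in aliquots for 3 min over 48°C-58°C before pooling and addition of NP-40 to 0.5% at 4°C. Centrifugation at 21,000xg for 90 min left soluble protein in the supernatant, which TMTpro 16plex LC-MS/MS quantified with equalised channel sums. Results are log-two fold changes in thermal stability compared with solvent controls, from duplicates.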

[2] = compound: C/C(=N\NC(=O)C1=CC(=CC=C1)S(=O)(=O)N2CCOCC2)/C3=C(C=CC(=C3)Cl)O
Procedure, shortened: as §1

[3] = compound: C1=CC(=CC=C1C2=NC3=C(N2)C=C(C=C3)C(=O)N)OC4=CC=C(C=C4)Cl
Procedure, shortened: as §1

[4] = compound: C1=CC2=C(C=CC(=C2)/C=C\3/C(=O)NC(=NCC4=CC=CS4)S3)N=C1
Procedure, shortened: as §1

[5] = compound: C1=CC2=NC=CN=C2C=C1/C=C/3\C(=O)NC(=O)S3
Procedure, shortened: as §1

[6] = compound: C1=CC=C(C=C1)C2=NC(=C(N2)C3=CC=NC=C3)C4=CC(=C(C=C4)Cl)O
Procedure, shortened: as §1

[7] = compound: C1=CC=C2C(=C1)C3=NNC4=CC=CC(=C43)C2=O
Procedure, shortened: as §1

[8] = compound: C1CCN(C1)C(=O)NC2=CC=CC(=C2)NC3=NC=C(C(=N3)NCCC4=CN=CN4)Br
Procedure, shortened: as §1

[9] = compound: C1CN(CCC1(CC2=CC=C(C=C2)Cl)N)C3=NC=NC4=C3C=CN4
Procedure, shortened: as §1

[10] = compound: C1COCCN1CCN2C3=CC=CC=C3N=C2NC(=O)C4=CC(=CC=C4)[N+](=O)[O-] [IRAK-1-4 Inhibitor I]
Procedure, shortened: as §1

[11] = compound: C=CC(=O)N1CCC[C@@H](n2nc(-c3ccc(Oc4ccccc4)cc3)c3c(N)ncnc32)C1 [ibrutinib]
Procedure, shortened: as §1

[12] = compound: CC(=O)c1cnc2ccc(-c3cc(Cl)c(O)c(Cl)c3)nc2c1N[C@H]1CC[C@H](CN(C)C)CC1
Procedure, shortened: as §1

[13] = compound: CC(C)(C)Cn1c(N)nc2ccc(-c3[nH]c(C(C)(C)C)nc3-c3ccc(F)cc3)nc21 [ralimetinib]
Procedure, shortened: as §1

[14] = compound: CC(C)(O)CC(=O)NCCn1ccc2ncnc(Nc3ccc(Oc4cccc(C(F)(F)F)c4)c(Cl)c3)c21
Procedure, shortened: as §1

[15] = compound: CC(C)C1=C2N=C(C=C(N2N=C1)NCC3=CC=CC=C3)NCCCCCCN
Procedure, shortened: as §1

[16] = compound: CC1=C(C(CC(=O)N1)C2=CC=C(C=C2)C(F)(F)F)C(=O)NC3=C(C=C4C(=C3)C=NN4)F
Procedure, shortened: as §1

[17] = compound: CC1=C(C2=C(C=C1)C(=O)C3=CC=CC=C3N2CCCN)C
Procedure, shortened: as §1

[18] = compound: CC1=C(C=C(C=C1)NC(=O)C2=CC(=CC=C2)C(C)(C)C#N)NC3=CC4=C(C=C3)N=CN(C4=O)C
Procedure, shortened: as §1

[19] = compound: CC1=C(C=C(C=C1)NC(=O)C2=CC(=CC=C2)N(C)C)NC(=O)C3=CC=C(C=C3)O
Procedure, shortened: as §1

[20] = compound: CC1=CC=C(C=C1)SC2=C3C=C(SC3=CN=C2)C(=O)N
Procedure, shortened: as §1

Measured: log2 fold change

PRIM1 (UniProt P49642)
inactive: [1] -0.004 | [2] 0.061 | [3] -0.011 | [4] -0.01 | [5] -0.03 | [6] 0.02 | [7] 0 | [8] -0.006 | [9] 0.002 | [10] 0.003 | [11] -0.016 | [12] 0.014 | [13] 0.056 | [14] 0.056 | [15] 0.016 | [16] 0.027 | [17] -0.019 | [18] 0.015 | [19] 0.011 | [20] 0.02

PDAP1 (UniProt Q13442)
inactive: [1] -0.01 | [2] -0.022 | [3] 0.02 | [4] -0.005 | [5] 0.001 | [6] -0.007 | [7] 0.023 | [8] 0.016 | [9] -0.012 | [10] 0.026 | [11] -0.042 | [12] -0.012 | [13] -0.002 | [14] -0.065 | [15] 0.011 | [16] -0.046 | [17] 0.043 | [18] -0.015 | [19] -0.02 | [20] -0.008

PES1 (UniProt O00541)
inactive: [1] 0 | [2] -0.071 | [3] -0.014 | [4] -0.044 | [5] -0.001 | [6] 0.001 | [7] -0.012 | [8] 0.025 | [9] -0.056 | [10] 0.037 | [11] 0.016 | [12] 0.017 | [13] 0.031 | [14] -0.03 | [15] 0.006 | [16] 0.013 | [17] -0.052 | [18] 0.012 | [19] 0.003 | [20] 0.007

PIM1 isoform 2 (UniProt P11309)
Chain of UniProt P11309 (P11309 whole entry, looked up): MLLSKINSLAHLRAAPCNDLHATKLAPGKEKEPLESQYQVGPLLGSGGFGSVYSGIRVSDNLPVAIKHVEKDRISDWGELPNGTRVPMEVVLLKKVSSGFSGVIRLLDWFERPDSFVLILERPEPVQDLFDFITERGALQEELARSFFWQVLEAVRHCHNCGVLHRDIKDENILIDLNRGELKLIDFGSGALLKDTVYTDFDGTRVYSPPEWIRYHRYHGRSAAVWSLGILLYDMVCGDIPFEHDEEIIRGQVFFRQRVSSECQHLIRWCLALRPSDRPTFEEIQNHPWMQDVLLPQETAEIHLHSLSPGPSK
inactive: [1] 0.118 | [2] -0.106 | [3] -0.164 | [4] 0.028 | [5] 0.238 | [6] 0.123 | [7] -0.034 | [8] -0.077 | [9] 0.02 | [10] -0.076 | [11] -0.138 | [13] 0.042 | [14] 0.122 | [15] -0.038 | [16] -0.014 | [17] 0.054 | [18] 0.01 | [19] 0.054

PCBP2 isoform 3 (UniProt Q15366)
Chain of UniProt Q15366 (Q15366 whole entry, looked up): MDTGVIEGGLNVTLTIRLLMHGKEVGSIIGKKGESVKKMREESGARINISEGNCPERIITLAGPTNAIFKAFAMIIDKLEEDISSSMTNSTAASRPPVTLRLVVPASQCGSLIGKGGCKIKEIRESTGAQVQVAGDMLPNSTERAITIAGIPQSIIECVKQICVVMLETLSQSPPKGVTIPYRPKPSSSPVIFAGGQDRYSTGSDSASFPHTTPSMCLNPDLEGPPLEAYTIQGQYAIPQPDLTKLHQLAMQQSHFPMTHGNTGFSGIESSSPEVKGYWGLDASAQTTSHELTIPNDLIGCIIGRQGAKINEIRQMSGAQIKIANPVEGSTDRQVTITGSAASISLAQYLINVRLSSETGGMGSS
inactive: [1] -0.017 | [2] 0.005 | [3] -0.027 | [4] 0.018 | [5] 0.034 | [6] 0.012 | [7] 0.042 | [8] 0.038 | [9] -0.022 | [10] -0.026 | [11] -0.007 | [12] 0.025 | [13] 0.021 | [14] 0.022 | [15] -0.019 | [16] -0.034 | [17] 0.06 | [18] -0.017 | [19] -0.016 | [20] -0.017

PRIMPOL (UniProt Q96LW4)
inactive: [1] -0.063 | [2] 0.007 | [3] -0.02 | [4] -0.025 | [5] 0.076 | [6] -0.013 | [7] 0.019 | [8] 0.009 | [9] -0.046 | [10] 0.059 | [11] 0.062 | [13] 0.055 | [14] -0.027 | [15] 0.048 | [16] -0.055 | [17] -0.034 | [18] 0.078 | [19] 0.049

PIKFYVE (UniProt Q9Y2I7)
inactive: [1] -0.026 | [2] -0.008 | [3] -0.01 | [4] 0.005 | [5] -0.011 | [6] 0.03 | [7] -0.034 | [8] -0.039 | [9] 0.035 | [10] -0.004 | [11] 0.019 | [12] -0.012 | [13] 0.011 | [14] -0.012 | [15] 0 | [16] 0.042 | [17] 0.003 | [18] -0.044 | [19] 0.016 | [20] -0.004

PPP1R12B isoform 6 (UniProt O60237)
inactive: [1] -0.081 | [2] 0.025 | [3] -0.103 | [4] -0.08 | [5] 0.057 | [6] -0.053 | [7] -0.07 | [8] -0.123 | [9] 0.037 | [10] 0.153 | [11] 0.019 | [12] -0.112 | [13] 0.01 | [14] -0.251 | [15] 0.095 | [17] 0.106 | [18] 0.142 | [19] -0.012 | [20] -0.194

PHACTR4 isoform 2 (UniProt Q8IZ21)
Chain of UniProt Q8IZ21 (Q8IZ21 whole entry, looked up): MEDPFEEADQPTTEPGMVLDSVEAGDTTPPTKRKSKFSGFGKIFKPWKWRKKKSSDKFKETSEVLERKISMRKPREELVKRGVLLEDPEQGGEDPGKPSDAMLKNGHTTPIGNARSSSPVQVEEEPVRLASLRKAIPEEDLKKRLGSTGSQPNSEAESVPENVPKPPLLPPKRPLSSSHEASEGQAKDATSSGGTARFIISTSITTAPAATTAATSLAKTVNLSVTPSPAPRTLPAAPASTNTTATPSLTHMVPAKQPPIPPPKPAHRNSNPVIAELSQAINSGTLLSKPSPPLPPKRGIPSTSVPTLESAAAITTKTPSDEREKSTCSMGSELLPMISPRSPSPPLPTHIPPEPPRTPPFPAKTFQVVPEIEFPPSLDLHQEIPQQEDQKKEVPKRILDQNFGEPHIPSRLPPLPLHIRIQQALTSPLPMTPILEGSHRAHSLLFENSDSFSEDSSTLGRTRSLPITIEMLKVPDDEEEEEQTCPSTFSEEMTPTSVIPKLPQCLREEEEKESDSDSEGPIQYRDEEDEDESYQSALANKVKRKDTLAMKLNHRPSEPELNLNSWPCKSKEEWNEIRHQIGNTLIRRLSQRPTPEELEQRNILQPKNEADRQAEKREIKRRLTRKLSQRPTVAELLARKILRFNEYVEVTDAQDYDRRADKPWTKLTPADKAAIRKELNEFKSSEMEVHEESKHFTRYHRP
inactive: [1] 0.003 | [2] -0.02 | [3] 0.012 | [4] -0.004 | [5] -0.021 | [6] 0.021 | [7] 0.013 | [8] -0.017 | [9] 0.052 | [10] 0.011 | [11] -0.009 | [12] -0.005 | [13] -0.009 | [14] -0.047 | [15] -0.019 | [16] 0.025 | [17] -0.028 | [18] 0.021 | [19] -0.016 | [20] -0.01

PRKD3 (UniProt O94806)
Chain of UniProt O94806 (O94806 whole entry, looked up): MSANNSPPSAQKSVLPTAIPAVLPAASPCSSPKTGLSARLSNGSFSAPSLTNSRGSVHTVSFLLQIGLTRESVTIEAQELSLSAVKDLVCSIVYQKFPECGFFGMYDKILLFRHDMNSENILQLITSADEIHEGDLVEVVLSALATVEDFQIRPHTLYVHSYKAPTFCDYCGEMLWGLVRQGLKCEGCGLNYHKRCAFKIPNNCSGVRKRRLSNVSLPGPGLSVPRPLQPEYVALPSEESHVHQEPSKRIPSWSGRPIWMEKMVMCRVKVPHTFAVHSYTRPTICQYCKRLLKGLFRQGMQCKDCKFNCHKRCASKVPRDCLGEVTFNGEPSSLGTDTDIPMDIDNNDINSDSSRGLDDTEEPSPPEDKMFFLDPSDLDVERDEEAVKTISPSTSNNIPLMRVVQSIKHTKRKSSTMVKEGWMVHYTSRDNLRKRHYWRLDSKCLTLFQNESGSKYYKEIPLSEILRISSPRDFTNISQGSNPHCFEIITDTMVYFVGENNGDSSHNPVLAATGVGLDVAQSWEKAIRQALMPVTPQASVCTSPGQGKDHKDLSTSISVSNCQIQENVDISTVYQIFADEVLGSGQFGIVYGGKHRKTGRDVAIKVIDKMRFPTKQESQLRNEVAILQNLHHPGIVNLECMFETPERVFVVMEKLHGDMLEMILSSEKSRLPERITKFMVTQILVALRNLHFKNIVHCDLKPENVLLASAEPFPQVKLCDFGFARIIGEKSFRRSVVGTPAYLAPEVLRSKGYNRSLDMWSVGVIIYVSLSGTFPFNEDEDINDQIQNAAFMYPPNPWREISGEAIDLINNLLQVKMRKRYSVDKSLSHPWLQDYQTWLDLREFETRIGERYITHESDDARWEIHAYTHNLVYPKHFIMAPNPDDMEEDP
inactive: [1] -0.041 | [2] 0.105 | [3] -0.123 | [4] -0.145 | [5] 0.039 | [6] 0.115 | [7] 0.123 | [8] -0.163 | [9] -0.115 | [10] 0.053 | [11] -0.112 | [12] 0.054 | [13] -0.164 | [14] -0.052 | [15] 0.03 | [16] 0.039 | [18] -0.068 | [19] -0.022 | [20] -0.077

PDE4DIP isoform 4 (UniProt Q5VU43)
inactive: [1] 0.002 | [2] -0.026 | [3] 0.017 | [4] 0.004 | [5] -0.004 | [6] 0 | [7] -0.111 | [8] -0.009 | [9] 0.055 | [10] 0.024 | [11] 0.249 | [12] -0.021 | [13] 0.02 | [14] -0.03 | [15] -0.061 | [16] -0.032 | [17] 0.006 | [18] 0.054 | [19] -0.033 | [20] 0.017

PPM1H (UniProt Q9ULR3)
Chain of UniProt Q9ULR3 (Q9ULR3 whole entry, looked up): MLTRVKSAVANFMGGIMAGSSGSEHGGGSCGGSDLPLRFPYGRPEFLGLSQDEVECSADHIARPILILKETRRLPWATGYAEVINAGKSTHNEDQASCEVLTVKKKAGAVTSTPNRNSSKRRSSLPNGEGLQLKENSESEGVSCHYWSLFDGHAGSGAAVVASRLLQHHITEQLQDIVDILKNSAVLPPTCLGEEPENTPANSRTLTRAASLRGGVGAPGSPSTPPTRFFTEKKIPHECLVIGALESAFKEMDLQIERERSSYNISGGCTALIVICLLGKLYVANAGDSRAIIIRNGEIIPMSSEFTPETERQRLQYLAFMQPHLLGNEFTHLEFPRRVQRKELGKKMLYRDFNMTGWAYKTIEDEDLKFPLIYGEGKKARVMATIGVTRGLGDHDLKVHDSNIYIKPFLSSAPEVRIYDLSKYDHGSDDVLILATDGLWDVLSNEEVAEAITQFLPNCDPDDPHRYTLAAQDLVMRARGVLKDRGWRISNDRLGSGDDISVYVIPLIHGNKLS
inactive: [1] -0.048 | [2] -0.045 | [4] 0.021 | [5] -0.049 | [6] 0.009 | [7] 0.011 | [8] -0.039 | [9] 0.101 | [10] 0.037 | [11] 0.058 | [12] -0.032 | [13] -0.008 | [14] -0.035 | [15] 0.019 | [17] -0.028 | [18] 0.048 | [19] -0.007 | [20] 0.02
active: [3] 0.25

PRKCSH (UniProt P14314)
inactive: [1] -0.027 | [2] 0.013 | [3] 0.01 | [4] -0.012 | [5] -0.012 | [6] 0.023 | [7] 0.07 | [8] 0.027 | [9] -0.027 | [10] 0.005 | [11] -0.008 | [12] 0.01 | [13] 0.007 | [14] 0.019 | [15] -0.026 | [16] -0.004 | [17] 0.047 | [18] -0.057 | [19] 0.001 | [20] 0

PRRC2A (UniProt P48634)
Chain of UniProt P48634 (P48634 whole entry, looked up): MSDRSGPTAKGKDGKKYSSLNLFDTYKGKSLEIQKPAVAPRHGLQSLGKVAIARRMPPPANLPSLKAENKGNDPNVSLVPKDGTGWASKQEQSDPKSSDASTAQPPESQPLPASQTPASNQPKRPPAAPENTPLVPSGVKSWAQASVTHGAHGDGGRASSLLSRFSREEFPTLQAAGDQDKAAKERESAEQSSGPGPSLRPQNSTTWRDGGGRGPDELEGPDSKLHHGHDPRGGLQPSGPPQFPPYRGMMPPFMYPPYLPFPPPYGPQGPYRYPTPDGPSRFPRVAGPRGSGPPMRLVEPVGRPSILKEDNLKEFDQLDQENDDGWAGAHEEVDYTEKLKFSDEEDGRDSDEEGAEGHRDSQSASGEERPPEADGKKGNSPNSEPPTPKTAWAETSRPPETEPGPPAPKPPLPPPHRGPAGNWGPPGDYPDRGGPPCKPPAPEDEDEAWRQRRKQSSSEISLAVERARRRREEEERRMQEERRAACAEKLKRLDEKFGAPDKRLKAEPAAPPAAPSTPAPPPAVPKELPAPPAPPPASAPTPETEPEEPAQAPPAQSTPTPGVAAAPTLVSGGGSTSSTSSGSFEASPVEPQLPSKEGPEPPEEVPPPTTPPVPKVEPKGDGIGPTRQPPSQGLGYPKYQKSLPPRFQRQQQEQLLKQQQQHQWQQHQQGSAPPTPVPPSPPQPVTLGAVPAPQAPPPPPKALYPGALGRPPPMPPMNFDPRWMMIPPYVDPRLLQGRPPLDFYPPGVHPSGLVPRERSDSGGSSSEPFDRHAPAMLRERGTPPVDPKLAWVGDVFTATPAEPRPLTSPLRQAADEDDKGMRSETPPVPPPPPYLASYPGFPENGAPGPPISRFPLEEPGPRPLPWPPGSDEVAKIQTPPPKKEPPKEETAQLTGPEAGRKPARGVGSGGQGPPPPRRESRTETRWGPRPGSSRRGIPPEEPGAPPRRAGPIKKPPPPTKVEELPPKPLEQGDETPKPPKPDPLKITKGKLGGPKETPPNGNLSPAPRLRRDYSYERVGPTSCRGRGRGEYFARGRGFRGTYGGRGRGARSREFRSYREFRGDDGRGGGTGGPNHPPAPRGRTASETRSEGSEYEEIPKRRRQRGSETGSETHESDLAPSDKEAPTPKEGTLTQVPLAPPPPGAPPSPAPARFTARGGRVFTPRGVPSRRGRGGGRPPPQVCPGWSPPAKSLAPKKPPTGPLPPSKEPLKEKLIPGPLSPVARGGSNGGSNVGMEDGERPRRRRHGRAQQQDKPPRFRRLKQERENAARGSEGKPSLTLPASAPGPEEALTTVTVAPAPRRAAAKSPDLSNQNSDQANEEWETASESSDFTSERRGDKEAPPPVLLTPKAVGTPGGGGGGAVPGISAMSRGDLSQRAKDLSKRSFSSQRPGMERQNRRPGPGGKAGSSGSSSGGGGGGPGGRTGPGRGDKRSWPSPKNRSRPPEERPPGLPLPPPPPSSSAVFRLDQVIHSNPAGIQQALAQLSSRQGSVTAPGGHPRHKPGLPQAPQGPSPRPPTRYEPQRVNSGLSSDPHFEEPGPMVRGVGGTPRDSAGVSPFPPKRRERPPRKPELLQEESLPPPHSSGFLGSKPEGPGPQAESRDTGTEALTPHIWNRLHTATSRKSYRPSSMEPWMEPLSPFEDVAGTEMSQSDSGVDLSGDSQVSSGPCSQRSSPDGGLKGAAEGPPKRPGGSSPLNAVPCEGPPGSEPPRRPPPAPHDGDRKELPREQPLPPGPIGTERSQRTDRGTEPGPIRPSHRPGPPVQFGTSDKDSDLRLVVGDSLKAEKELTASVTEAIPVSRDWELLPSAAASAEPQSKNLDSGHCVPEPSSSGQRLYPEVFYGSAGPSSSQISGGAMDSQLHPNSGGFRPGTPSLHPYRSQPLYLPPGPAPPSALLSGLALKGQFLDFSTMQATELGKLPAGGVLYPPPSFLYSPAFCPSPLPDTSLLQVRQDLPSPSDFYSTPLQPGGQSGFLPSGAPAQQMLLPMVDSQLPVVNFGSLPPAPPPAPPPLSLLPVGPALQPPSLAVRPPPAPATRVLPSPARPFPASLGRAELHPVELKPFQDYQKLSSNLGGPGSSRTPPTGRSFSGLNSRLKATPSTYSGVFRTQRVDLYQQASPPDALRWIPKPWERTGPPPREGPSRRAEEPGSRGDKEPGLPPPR
inactive: [1] -0.026 | [2] -0.018 | [3] 0.073 | [4] -0.002 | [5] 0.006 | [6] -0.09 | [7] 0.014 | [8] 0.01 | [9] 0.006 | [10] 0.026 | [11] 0.006 | [12] -0.014 | [13] -0.01 | [14] -0.02 | [15] 0.002 | [16] 0.015 | [17] -0.003 | [19] 0.003 | [20] -0.026
active: [18] -0.26

PHKA2 (UniProt P46019)
inactive: [1] 0.048 | [2] -0.051 | [3] 0.032 | [4] 0.052 | [5] 0.044 | [6] -0.058 | [7] 0.012 | [8] 0.027 | [9] 0.033 | [10] 0.03 | [11] -0.032 | [12] 0.095 | [13] -0.022 | [14] -0.097 | [15] -0.016 | [16] -0.03 | [17] -0.076 | [18] 0.007 | [19] 0.013 | [20] -0.015

PRKACB isoform 2 (UniProt P22694)
active: [8] 0.352 | [9] 0.354 | [12] 0.693
inactive: [1] -0.033 | [2] -0.03 | [3] -0.03 | [4] 0.04 | [5] -0.028 | [6] -0.019 | [7] 0.129 | [10] 0.009 | [11] -0.006 | [13] 0.033 | [14] -0.03 | [15] -0.013 | [16] 0.025 | [17] -0.014 | [18] -0.037 | [19] 0.014 | [20] -0.024
